HT1080 IDH1KD tx: qHTS for induction of synthetic lethality in tumor cells producing 2HG: qHTS for the HT-1080-IDH1KD cell line; HT-1080 IDH1 knockdown viability, ATP luminescence, 48 h; Potency, µM (top dose mostly 46.1 µM), without a hit: at the top dose activity, negative = toxicity, hits mostly cytotoxic; actives 2% (n = 360,000); AID 686971, 2013;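 further: potency means the concentration at half of the fitted maximal effect; 0% = DMSO wells and -100% = cell-free medium wells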
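In this qHTS, HT-1080 cells depleted of IDH1 are exposed for 48 h at 37 °C to compound titrations. Toxicity is scored from CellTiter-Glo luminescence, with DMSO as full viability and medium alone as none.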
HT1080NT lethal: qHTS for induction of synthetic lethality in tumor cells producing 2HG: qHTS for the HT-1080-NT fibrosarcoma cell line. HT-1080-NT fibrosarcoma viability, CellTiter-Glo ATP luminescence, 48 h. Potency, µM (top dose mostly 46.1 µM), for the others: at the top dose activity, negative = less viability, hits mostly cytotoxic. actives 1.6% (n = 360,000);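 further: NT is the 2HG producing partner of a matched IDH1 knockdown line; potency means the concentration at half of the fitted maximal effect; 0% = DMSO-treated cells and -100% = media-only wells without cells; nearly all actives have a fitted effect of over 55% in size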
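Luminescent CellTiter-Glo readout after 48 hours of compound exposure at 37 degrees C defined viability of HT-1080-NT cells. Activity was normalized to DMSO wells and cell-free media wells; concentration-response curves were fitted and assigned curve classes.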
IL-1B inflam inh: qHTS for Inhibitors of Inflammasome Signaling: IL-1-beta AlphaLISA Primary Screen | actives 4.7% (n = 360,000) | activity change, % at 57.5 µM | AID 743279, 2014 | THP-1 LPS/ATP IL-1B secretion, AlphaLISA, 16 h; hits give low values; in the data active means activity change below about -50%; inconclusive means mostly about -30% to -49%
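Secreted IL-1B measured by AlphaLISA bead assay after 16 h compound exposure of THP-1 cells; compounds (final up to 57.5 uM) added 1 h before LPS (250 ng/mL) and ATP (1.25 mM) stimulation; lower signal means less secretion.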
uPA generation: qHTS for Inhibitors of Cell Surface uPA Generation; cell surface uPA generation assay, qHTS; Potency, µM (top dose mostly 38.3 µM), without a hit: at the highest dose activity change, negative = inhibition, hits mostly inhibitors; actives 0.31% (n = 330,000); AID 540303, 2011; active means well fitted inhibition curve with a large enough effect; inconclusive means small, poorly fitted or top-dose-only effect; inactive means no such curve, though single readings can be large or run the other way; tested in mouse RAW 264.7 cells; further: potency means the concentration at half of the fitted maximal effect; nearly all actives have a fitted effect of over 55% in size
DT40 TDP1 CPT: qHTS for Inhibitors of human tyrosyl-DNA phosphodiesterase 1 (TDP1): qHTS in cells in presence of CPT. chicken DT40 Tdp1-/-;hTDP1 cells + 20 nM CPT, ATP luminescence, 48 h. Potency, µM (top dose mostly 46.2 µM), for inactives: at the top dose activity change, negative = growth inhibition, actives largely listed as inhibitors. actives 12% (n = 420,000); further: potency means the concentration at half of the fitted maximal effect; nearly all actives have a fitted effect of over 55% in size
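Chicken DT40 Tdp1-/- cells stably complemented with human TDP1 were seeded at 400 cells/well in medium containing 20 nM camptothecin, exposed to pin-transferred compounds, and grown at 37 °C for at least 48 hr. Viability was read as ATP luminescence.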
TDP1 cell noCPT: qHTS for Inhibitors of human tyrosyl-DNA phosphodiesterase 1 (TDP1): qHTS in cells in absence of CPT; actives 15% (n = 420,000); Potency, µM (highest dose often 46.2 µM), for inactives: at the top dose activity change, negative = growth inhibition, usual class: inhibitors; DT40 Tdp1-/- hTDP1 cells, no CPT, ATP luminescence, 48 h; further: potency means the concentration at half of the fitted maximal effect; nearly all actives have a fitted effect of over 55% in size
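Luminescent ATP content (CellTiter-Glo) served as the growth readout. Knockout chicken DT40 cells expressing human TDP1 were exposed to compounds without camptothecin for a minimum 48 hr at 37 °C.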
* marks the source's active call; other numbers are inactive results; ? = inconclusive; . = no result shown; ! = repeats disagree; [ ] = dose if it differs, or a comment. A selection: hits, their analogues and other compounds. The true share with any hit is near 19%. Unless noted, the call rests on the fitted dose curve; in most records, active means well fitted curve in the direction sought with a large enough effect; inconclusive means small, poorly fitted or top-dose-only effect, or another doubt; inactive means no such curve, though single readings can be large; an effect the other way counts as inactive or inconclusive. Unless noted, on the % scale 0 is the no-effect control and ±100 the full control effect.

SMILES	HT1080 IDH1KD tx	HT1080NT lethal	IL-1B inflam inh	uPA generation	DT40 TDP1 CPT	TDP1 cell noCPT
COC1=CC(=O)OC(c2ccccc2C(F)(F)F)C1 (configuration not stated)	19%	18%	44	.	-3%	-12%
O=C(NCCc1ccccc1)c1ccc2c(c1)CCN2S(=O)(=O)c1ccccc1	.	.	.	.	21µM*	15µM*
CCC(=O)N(Cc1cc2cc(OC)ccc2[nH]c1=O)c1ccc(C)cc1	4%	-14%	-13	-1%	?	10µM*
O=c1[nH]nnc2cc(Cl)ccc12	12%	8%	7	1%	15%	-7%
CCc1ccc(CNC(=O)c2ccc(OC3CCN(C(=O)COC)CC3)cc2)nc1	1%	-2%	0	4%	-10%	?
CCCCNCCS(=O)(=O)NCc1ccc(OC)cc1	9%	3%	9	8%	-2%	-9%
CC(C)Oc1ccc(CC(=O)NNC(=S)Nc2ccccc2)cc1	-2%	-1%	16	1%	?	?
O=[N+]([O-])c1ccc(COc2ccc(CN3CCOCC3)cc2)cc1	2%	2%	-27	-12%	?	23µM*
COc1ccc(-c2sc3cc(OC)c(OC)cc3c2-c2ccc(O)cc2)cc1	?	?	-54*	-26%	?	?
CCOc1cc(NC(=O)c2ccccn2)c(OCC)cc1NC(=O)c1ccccc1	12%	18%	3	0%	?	21µM*
COC(=O)C1OC(=O)C2OC23[C@]2(C)C(OC(C)=O)CC4C(C)(C)C(=O)CC[C@]4(C)C2CC[C@@]13C (some centres not stated)	.	.	.	.	-2%	3%
CCCCn1c(=NC(=O)C(C)(C)Oc2ccc(Cl)cc2)c(C(=O)OCC)cc2c(=O)n3ccccc3nc21	.	.	.	.	-2%	-15%
CC1(C)C(=O)Nc2ccccc2N1C(=O)COC(=O)CNS(=O)(=O)c1ccc(Br)cc1Cl	-1%	3%	6	5%	3%	-26%
CCC1=[N+](CC(=O)c2ccc(C)cc2)CCn2c(C)ccc21	?	-13%	-5	-8%	2.9µM*	2.1µM*
CCOc1ccccc1NC(=O)c1cccc2c1C(=O)N(C1CCCCC1)C2	-2%	16%	?	4%	?	13µM*
COc1cc(C)c(C2NC(=O)c3ccccc3N2)cc1C (configuration not stated)	?	5.8µM*	8	-11%	2.6µM*	2.1µM*
Cc1c(C(=O)NCC(c2ccco2)N(C)C)oc2c(Cl)cccc12 (configuration not stated)	7%	-3%	-3	3%	?	?
COc1ccc(OC)c(S(=O)(=O)N2c3cc(F)ccc3CCC2C)c1 (configuration not stated)	-10%	-21%	8	-1%	7.3µM*	?
CCOc1cc(/C=C2\C(=O)ON=C2c2ccccc2)cc(Br)c1O	?	?	-104*	-2%	?	?
CCOc1ccc(-c2cccc(NS(=O)(=O)c3ccc(C)s3)c2)nn1	.	.	.	.	23µM*	?
CC(C)(C)c1ccc(/C=C2\SC(=O)N(CCNC(=O)c3cccc(S(=O)(=O)N4CCOCC4)c3)C2=O)cc1	-24%	-3%	-15	-10%	8.2µM*	23µM*
CC[C@@]1(C(=O)OC)N[C@H](CN(C)S(=O)(=O)c2ccc(-c3ccccc3)cc2)[C@@H]2C(=O)N(Cc3ccccc3)C(=O)[C@@H]21	2%	9%	2	13%	-15%	-27%
Cc1cccc(CC(Cc2nc3ccccc3[nH]2)c2nc3ccccc3[nH]2)c1 (configuration not stated)	26µM*	18µM*	-75*	4%	16µM*	?
CCCc1nc2sc3c(c2c(=O)[nH]1)CCCC3	2%	2%	24	3%	?	?
COc1cccc(-c2nn3c(-c4ccccn4)nnc3s2)c1	7%	11%	.	-7%	?	?
SMILES	HT1080 IDH1KD tx	HT1080NT lethal	IL-1B inflam inh	uPA generation	DT40 TDP1 CPT	TDP1 cell noCPT
O=c1oc2ccc3ccccc3c2cc1-c1nnc(Nc2ccc(Cl)cc2Cl)s1	.	.	.	.	2%	-11%
COc1cc(-c2c(NC(=O)c3ccco3)oc3ccccc3c2=O)cc(OC)c1OC	5%	6%	1	-2%	5%	22%
Clc1ccc2nccnc2c1	.	.	.	.	1µM*	0.79µM*
Cc1ccc(-c2nnn(CC(=O)N(CCCO)C(C(=O)NC3CCCC3)c3ccc(F)cc3)n2)o1 (configuration not stated)	9%	23%	-11	-4%	-13%	?
COc1ccc(-n2nnnc2CNC(=O)c2c(-c3ccccc3Cl)noc2C)cc1	-2%	0%	-11	.	-10%	0%
CC12CCC(C/C1=N\N=C1\NC(=O)/C(=C\c3cccc(Br)c3)S1)C2(C)C (configuration not stated)	-23%	-16%	-68*	4%	?	?
c1ccc(CNc2cccnc2)cc1	1%	-2%	-14	.	-6%	-26%
CC(=O)Nc1ccc(NC2=C/C(=N/S(=O)(=O)c3cccs3)c3ccccc3C2=O)cc1	9.2µM*	16µM*	-95*	-12%	13µM*	10µM*
CCS(=O)(=O)N1Cc2ccccc2CC1C(=O)Nc1nc2c(C)cccc2s1 (configuration not stated)	-27%	-12%	-15	5%	-25%	26µM*
COc1ccc(CCn2c(C)cc(C(=O)CN3C(=O)C(=O)N(Cc4ccco4)C3=O)c2C)cc1	?	?	52	?	13µM*	9.2µM*
Cc1cc(O)cc2c1C1CCC3(C)C(O)CCC3C1C=C2 (configuration not stated)	18µM*	?	-14	-5%	?	21µM*
CC(=O)c1ccc(NC(=O)CSc2nnc(-c3ccco3)c(-c3ccco3)n2)cc1	-22%	-20%	-26	-4%	?	-26%
Nc1cc2c(cc1N)-c1ccccc1C2	-19%	-5%	-52*	-12%	?	16µM*
O=C(c1c(F)cccc1F)N1CCN(c2ccccc2F)CC1	-18%	-3%	-9	-1%	-21%	-17%

Screening results from PubChem.
